These results are taken from PubChem BioAssay (NCATS).

Unmarked numbers belong to inactive results. Results filed as inconclusive are left out. The source made the active and inactive calls. Unless noted, calls follow the shape of the dose curve; as a rule, active = well fitted curve in the direction sought with a large enough effect; inconclusive = small, poorly fitted or top-dose-only effect, or another doubt; inactive = no such curve, though single readings can be large; an effect the other way counts as inactive or inconclusive.

Assay [1] can be described thus: Cell Viability - MRC5 (AID 434; calls by dose curve;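 also: potency is read from the fitted curve at half-maximal effect; potency reflects cytotoxicity seen as loss of intracellular ATP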). The conditions noted are these: MRC5 lung fibroblast viability, qHTS. The method, boiled down: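 MRC5 normal human lung fibroblasts, 1500 cells/well, exposed to compound for 40 hr at 37 C. Cellular ATP was read by CellTiter-Glo luminescence; data normalized to DMSO and 100 uM tamoxifen, with AC50 from Hill fits.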
Assay [2] can be described thus: Cell Viability - HUV-EC-C (AID 542). Also: nearly all actives have a fitted effect of over 35% in size. Also: potency is read from the fitted curve at half-maximal effect. Conditions: HUV-EC-C endothelial cell viability, qHTS; series mostly up to 92.2 µM. The gist of the method:
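qHTS cytotoxicity: HUV-EC-C, 1000 cells/well, 5 hr settle, compound 40 hr 37 °C, CellTiter-Glo, luminescence. AC50 via Hill equation.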

Assay [3] is described as follows: Cellular Toxicity (caspase-3) HepG2 (AID 654). Also: potency is read from the fitted curve at half-maximal effect.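 As to caspase-3 activation: cells exposed to compound for 16 hours before reading; 0% = DMSO alone and 100% = caspase signal from 100 µM tamoxifen.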 Conditions: HepG2 caspase-3 activation, luminescence; series mostly up to 92.2 µM. The gist of the method: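 Cells plated 5 hr at 37 °C, compound added, incubated 16 hr at 37 °C. Caspase-Glo 3/7 reagent followed, 20 min at room temperature, then luminescence read. Activation scored as signal increase; AC50 from Hill fit.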

Assay [4] in a line: Cellular Toxicity (caspase-3) HUV-EC-C (AID 656). Also: potency is read from the fitted curve at half-maximal effect. Conditions: HUV-EC-C cells, caspase-3 activation (apoptosis); series mostly up to 92.2 µM. The gist of the method:
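Luminescent caspase-3/7 activation (aminoluciferin substrate cleavage) in HUV-EC-C cells after 16 hr compound exposure, 37°C. Signal normalized to DMSO basal and 100 uM tamoxifen as 100%; AC50 from concentration-response fitted with the Hill equation.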

A short description of assay [5]: Cellular Toxicity (caspase-3) SHSY5Y (AID 657). The conditions noted are these: SH-SY5Y caspase-3 activation; series mostly up to 91.7 µM. The method, boiled down:
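Luminescent caspase-3/7 readout (aminoluciferin release) in SH-SY5Y cells after 16 h compound exposure in complete medium. Activity scaled between DMSO basal and 10 uM staurosporine as 100%; concentration-response fitted to Hill equation for AC50.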

A short description of assay [6]: Cellular Toxicity (caspase-3) Mesangial (AID 660).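 Also: combined caspase 3 and 7 activity read by Caspase-Glo luminescence.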 Conditions: mesangial cells, normalized: DMSO 0%, 100 µM tamoxifen 100%; series mostly up to 91.7 µM. The gist of the method:
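Mesangial cells, 1000/well, 5 h settle at 37 °C; compound 16 h, 37 °C; Caspase-Glo 3/7 reagent 20 min RT; luminescence. Norm.: DMSO = 0%, tamoxifen 100 uM = 100%. AC50, Hill fit.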

Assay [7] in a line: Cellular Toxicity (caspase-3) SK-N-SH (AID 661). Conditions: SK-N-SH caspase-3 activation, qHTS, DMSO as zero, staurosporine as full; series mostly up to 91.7 µM. The gist of the method: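 Human neuroblastoma SK-N-SH, 1500 cells/well, 5 hr pre-incubation, then compound 16 hr, 37 °C. Caspase-Glo 3/7 reagent, 1 hr RT, luminescence. Norm. to DMSO/10 uM staurosporine; Hill-fit AC50.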
On the technique in general: qHTS replaces the single test concentration by a dilution series.

Assay [8] in a line: Cellular Toxicity (caspase-3) H-4-II-E (AID 663). Also: potency is read from the fitted curve at half-maximal effect. The conditions noted are these: H-4-II-E rat hepatoma; Potency: caspase-3 activation; series mostly up to 92.2 µM. The method, boiled down: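 Rat hepatoma H-4-II-E cells (1500/well) plated 5 hr, then exposed to compound titrations for 16 hr at 37 °C. Caspase-Glo 3/7 luminescence read after 20 min at RT; data normalized to DMSO and 100 uM tamoxifen, AC50 from Hill fits.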

The nature of assay [9]: Cellular Toxicity (caspase-3) N2a (AID 665).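 Also: compound exposure lasted 16 h at 37 °C before readout.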 The conditions noted are these: N2a cells, luminescence, normalized: DMSO 0%, 10 µM staurosporine 100%; series mostly up to 92.2 µM. The method, boiled down: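 N2a cells, 1500/well, 5 h settle at 37 °C; cpd 16 h, 37 °C; Caspase-Glo 3/7, 1 h RT; luminescence. Norm: DMSO = 0, 10 uM staurosporine = 100%. AC50, Hill fit.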
Assay [10] in a line: Cellular Toxicity (caspase-3) NIH 3T3 (AID 666).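 Also: 0% = DMSO basal and 100% = 100 µM tamoxifen stimulation.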 Conditions: NIH 3T3 caspase-3 activation, apoptosis/toxicity, 0% DMSO, 100% is 100 µM tamoxifen; series mostly up to 92.2 µM. The gist of the method:
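Luminescence from aminoluciferin released by caspase-3/7 cleavage of a peptide substrate served as read-out. Mouse fibroblast NIH 3T3 cells were exposed to compounds over a concentration range for 16 hours, and AC50 values came from standard Hill modelling.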

A short description of assay [11]: Cellular Toxicity (caspase-3) Renal Proximal Tubule (AID 667).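 Also: cells exposed to compound for 16 hours at 37 °C before detection.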 Also: potency is read from the fitted curve at half-maximal effect. The conditions noted are these: renal proximal tubule cells, primary cells freshly taken from rat; Potency: caspase-3 activation; series mostly up to 91.7 µM. The method, boiled down: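 Luminescent caspase 3/7 signal from peptide-aminoluciferin cleavage measures apoptosis in freshly isolated rat kidney proximal tubule cells after 16 h compound exposure. Concentration-response data are normalized to DMSO and 10 uM staurosporine, and AC50 values come from Hill equation fits.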

A short description of assay [12]: MultiTox-Fluor Cytotoxicity Assay - LYMP1-001 - Dead Cells (AID 946). Also: potency is read from the fitted curve at half-maximal effect. Conditions: LYMP1-001 lymphoblastoid cells, dead-cell protease fluorescence; series mostly up to 92.2 µM. The method, boiled down: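 In this qHTS, 15 uM tetraoctylammonium bromide defined 100% and DMSO defined basal activity. Lymphoblastoid cells (LYMP1-001, 2500 per well) received compound for 16 hr at 37 C before a fluorogenic dead-cell substrate readout at 485/520 nm.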

Assay [13] in a line: MultiTox-Fluor Cytotoxicity Assay - LYMP1-003 - Dead Cells (AID 961). Also: nearly all actives have a fitted effect of over 70% in size. Also: potency is read from the fitted curve at half-maximal effect. The conditions noted are these: LYMP1-003 lymphoblastoid cells, dead-cell protease fluorescence; series mostly up to 92.2 µM. The gist of the method:
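Acute toxicity is scored as increased dead-cell protease activity in human lymphoblastoid LYMP1-003 cells after 16 h compound exposure in complete culture medium. Activity is normalized to DMSO basal and 15 uM tetraoctylammonium bromide as full response.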

Assay [14] can be described thus: MultiTox-Fluor Cytotoxicity Assay - LYMP1-003 - Live Cells (AID 962).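 Also: 0% = DMSO only and full loss = 92 µM tetraoctylammonium bromide; cytotoxic hits lower the live-cell protease signal.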 Conditions: LYMP1-003 lymphoblastoid cells, MultiTox-Fluor live-cell protease fluorescence; series mostly up to 92.2 µM. The gist of the method: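 qHTS, 1536-well; 2500 cells/well LYMP1-003; 5 hr 37 C settle; cpd 16 hr 37 C; MultiTox-Fluor reagent 60 min RT; live-cell protease fluor. 405/510; Hill-fit AC50; tetraoctylammonium bromide pos. ctrl.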

Assay [15] can be described thus: Cell Viability - LYMP1-003 - Assay at 24 hr (AID 963). Also: potency is read from the fitted curve at half-maximal effect. Conditions: LYMP1-003 lymphoblastoid cell viability; series mostly up to 92.2 µM. The method, boiled down: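 Cells seeded at 2500/well, 5 hr at 37 C; compounds added; 24 hr at 37 C; CellTiter-Glo added, 30 min room temperature; luminescence read. Decrease in ATP taken as cytotoxicity, AC50 from Hill modelling.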

Assay [16] in a line: Cell Viability - LYMP1-002 - Assay at 24 hr (AID 993). Also: potency is read from the fitted curve at half-maximal effect. Conditions: LYMP1-002 lymphoblastoid cells viability; series mostly up to 92.2 µM. The gist of the method: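 Cells plated 2500/well, 5 hr 37 C; compounds added, 24 hr 37 C; CellTiter-Glo added, 30 min RT; luminescence read. Tetraoctylammonium bromide positive control. Hill-equation AC50.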
Assay [17] is described as follows: qHTS Assay for Identification of Small Molecule Inducers of Hypoxia Response (AID 2120; active = well fitted curve in the direction sought with a large enough effect in the signal ratio, with a control signal flat, not every such curve was filed as active; the % refers to the signal ratio; also: 0% is about no effect). Conditions: hypoxia response reporter cells, beta-lactamase ratio readout; series mostly up to 104 µM. The gist of the method: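 ME-180 HRE-bla cells plated in Opti-MEM/0.5% dialyzed FBS, rested 4-5 h, then dosed with compound titrations by pin tool. After 17 h at 37 degrees C, CCF4 dye loaded 2.5 h at RT; 460/530 nm ratio gave %Activity and AC50.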

The target of assay [18] is Peroxisome proliferator-activated receptor alpha (Homo sapiens) (UniProt Q07869). Briefly: qHTS assay for small molecule agonists of the peroxisome proliferator-activated receptor alpha (PPARalpha) signaling pathway (AID 651778). Also: % of control where 0% means no effect. Conditions: PathHunter PPARalpha complementation, chemiluminescence, 6 h; max response: active compounds read high. The method, boiled down:
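Enzyme-fragment complementation assay in which ligand-bound PPARalpha translocates and forms an active enzyme that generates chemiluminescence. Cells were plated overnight, exposed to compound for 6 hr at 37 C, and then given detection reagent for 60 min at room temperature.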

Assay [19] can be described thus: qHTS assay for small molecule agonists of the antioxidant response element (ARE) signaling pathway measured by Nrf2-dependant transcriptional activity - cell viability counter screen (AID 720653; active = well fitted curve in the direction sought with a large enough effect in the repeat runs; an effect the other way counts as inactive or inconclusive; also: potency is read from the fitted curve at half-maximal effect; as to max response: % is scaled to controls: 0 for no effect and ±100 for the full control effect). Conditions: ARE-bla HepG2 viability, CellTiter-Glo ATP luminescence, 16 h; max response: active compounds read low. The method, boiled down: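 ARE-bla HepG2 cells treated with compounds for 16 h at 37C; this counter screen measures viability as intracellular ATP by CellTiter-Glo luminescence after 30 min at room temperature.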

The nature of assay [20]: qHTS assay for cell viability of the p53RE-bla HCT-116 cell line (AID 743292). Also: nearly all actives have a fitted effect of over 55% in size. Also: potency is read from the fitted curve at half-maximal effect. Conditions: p53RE-bla HCT-116 viability, ATP luminescence, 16 h; series mostly up to 95 µM. The method, boiled down: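 Compound-exposed HCT-116 (p53RE-bla) cells, 4,000 per well, were kept 16 h at 37 C following a 5 h preincubation. Cell number was estimated from total ATP by CellTiter-Glo luminescence read after 30 min at room temperature.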

Peroxisome proliferator-activated receptor alpha (Homo sapiens), sequence (Q07869 whole entry, looked up, the tested form may be a part): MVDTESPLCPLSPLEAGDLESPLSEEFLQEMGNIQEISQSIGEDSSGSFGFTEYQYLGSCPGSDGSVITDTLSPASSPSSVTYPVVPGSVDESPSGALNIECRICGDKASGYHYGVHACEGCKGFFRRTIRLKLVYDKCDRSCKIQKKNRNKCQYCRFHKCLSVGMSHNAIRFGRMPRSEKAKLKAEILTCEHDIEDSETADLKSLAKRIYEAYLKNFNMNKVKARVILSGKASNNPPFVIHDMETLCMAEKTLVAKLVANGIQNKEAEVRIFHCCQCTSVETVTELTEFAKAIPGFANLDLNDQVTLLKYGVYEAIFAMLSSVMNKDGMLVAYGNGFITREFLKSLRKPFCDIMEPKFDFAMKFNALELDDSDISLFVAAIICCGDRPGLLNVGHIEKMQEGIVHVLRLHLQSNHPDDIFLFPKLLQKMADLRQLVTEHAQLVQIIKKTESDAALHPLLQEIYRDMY

With `CC(=O)OC(C(=O)c1ccccc1)c1ccccc1` (stereo unspecified), in assay [1], the Potency is over 92 µM. Besides, the Potency result in [2], in [3], in [4], in assay [5], in [8] and in assay [11] was “inactive” in each case. For the same compound, the Potency entry in [12], in assay [13], in [14], in assay [15], in assay [16] and in [17] was “inactive” each time. Moreover, in assay [20], the Potency result is “inactive”. For the same compound, the call in [6], in [7], in [9] and in assay [10] was inactive. For the same compound, the results for the max response in assay [18] and in [19] were -5.41% and -8.03%, respectively.

In the case of `C[C@@H]1CC2(OC(O)[C@]3(C)O[C@H]23)O[C@H]2C[C@@]3(C)[C@@H]4CC[C@H]5C(C)(C)C(O[C@@H]6OC[C@@H](O)[C@H](O)[C@H]6O)CC[C@@]56C[C@@]46CC[C@]3(C)[C@@H]12` (stereo partly specified), the Potency in [1] was over 92 µM; in assay [3], 31.6 µM (active); in assay [19], 70.8 µM (active). Moreover, the Potency entry in assay [2], in assay [4], in assay [5], in assay [12], in assay [13] and in assay [14] was “inactive” each time. The Potency entry in assay [15], in [17] and in assay [20] was “inactive” throughout. Also, the compound was classed as inactive in assay [9]. For the same compound, the max response in [18] was 6.75%.

For the compound `CC1=C(/C=C/C(C)=C/C=C/C(C)=C/C=O)C(C)(C)CCC1`, the Potency in [1] was 33.4 µM (active); in [2], 31.6 µM (active); in assay [3] it was 63.1 µM (active); in assay [4], 39.8 µM (active); in assay [8], 31.6 µM (active); in assay [11] it was 31.6 µM (active). Besides, the Potency in [13], in assay [15], in [16] and in [20] was 50.1 µM (active) throughout. Also, the Potency entry in assay [17] is “inactive”. Further, the max response was -2.8% in assay [18] and 2.27% in assay [19].

With `C/C=C1/C(=O)C[C@H]2[C@@H]3CCC4=CC(=O)CC[C@]4(C)[C@H]3CC[C@]12C`, the Potency in assay [1] was over 92 µM; in assay [12], 39.8 µM (active); in assay [13], 50.1 µM (active); in [16], 50.1 µM (active). The Potency result in assay [2], in assay [3], in assay [4], in [5], in [8] and in [11] was “inactive” each time. The Potency result in assay [14], in assay [17] and in assay [20] was “inactive” in each case. For the same compound, the call in assay [6], in assay [7], in [9] and in [10] was inactive. The max response in assay [18] is -2.73%; in [19], -1.31%.
